Compound activity: PubChem, National Center for Advancing Translational Sciences (NCATS)
HP1b binding inh = HTS for Inhibitors of HP1-beta Chromodomain Interactions with Methylated Histone Tails. Chromobox protein homolog 1 (Homo sapiens), P83916. AlphaScreen HP1-beta / biotin-H3K9me3 peptide binding. Potency, µM (top dose mostly 114 µM), hits mostly inhibitors. hit rate 0.56% among 390,000. AID 540317, 2011; also: nearly all actives have a fitted effect of over 70% in size
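HP1-beta protein (50 nM final) preincubated 30 min at room temperature with biotinylated H3(1-18)K9me3 peptide (50 nM) in PBS pH 7.4, 0.01% Tween-20, then compound added for 30 min. AlphaScreen streptavidin donor/nickel chelate acceptor beads (10 ug/mL final), 30 min dark, luminescence read.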
Sfp inh = qHTS Assay for Inhibitors of Bacillus subtilis Sfp phosphopantetheinyl transferase (PPTase). 4'-phosphopantetheinyl transferase ffp (Bacillus subtilis), Q9F4F7. Biochemical Sfp PPTase activity, qHTS. Potency, µM, hits mostly inhibitors. hit rate 3.5% among 310,000;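 also: the enzyme is Sfp with the accession as filed and its product quenches rhodamine fluorescence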
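Step 1, compound plus 15 nM Sfp-PPTase, 15 min, room temperature. Step 2, add rhodamine-CoA (5 uM) and BHQ-2-YbbR (12.5 uM). Step 3, read 525/598 nm fluorescence at 0 and 30 min.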
JMJD2A Tudor = qHTS Assay for Inhibitors of JMJD2A-Tudor Domain. Lysine-specific demethylase 4A (Homo sapiens), O75164. AlphaScreen JMJD2A-Tudor / H3K4me3 peptide binding. Potency, µM (top dose mostly 114 µM), hits mostly inhibitors. hit rate 4.4% among 390,000. AID 504339, 2011; also: nearly all actives have a fitted effect of over 50% in size
PLK1 PBD inh = qHTS for Inhibitors of PLK1-PDB (polo-like kinase 1 - polo-box domain): Primary Screen | hit rate 2.8% among 360,000 | Potency, µM, most hits filed as inhibitors | Plk1 PBD binding of FITC phosphopeptide, fluorescence polarization | Serine/threonine-protein kinase PLK1 (Homo sapiens), P53350; also: series mostly up to about 57 µM; nearly all actives have a fitted effect of over 65% in size
G9a block = qHTS Assay for Inhibitors of Histone Lysine Methyltransferase G9a; hit rate 8.8% among 350,000; G9a H3K9 monomethylation, AlphaScreen, 2 h; Potency, µM (top dose mostly 102 µM), hits mostly inhibitors; Histone-lysine N-methyltransferase EHMT2 (Homo sapiens), Q96KQ7; AID 504332, 2011; also: nearly all actives have a fitted effect of over 75% in size
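Quantitative HTS format: methyltransferase activity on a biotin-tagged H3K9 peptide is measured by AlphaScreen, using a rabbit anti-monomethyl-H3K9 antibody with streptavidin donor and anti-IgG acceptor beads. Final levels are 20 nM enzyme, 500 nM peptide, 20 uM SAM; 2 h RT.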
BAZ2B inh = qHTS Assay for Inhibitors of BAZ2B; Bromodomain adjacent to zinc finger domain protein 2B (Homo sapiens), Q9UIF8; AlphaScreen BAZ2B-H3K14Ac peptide displacement; Potency, µM (highest dose often 114 µM), actives largely listed as inhibitors; hit rate 4.4% among 360,000; AID 504333, 2011; also: nearly all actives have a fitted effect of over 60% in size
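In this displacement format the biotinylated H3(5-23) peptide acetylated at Lys14 serves as ligand at 50 nM, with BAZ2B at 50 nM in PBS pH 7.4 containing 0.01% Tween-20. Donor and acceptor beads are 10 ug/mL final.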
Hits are given with their value; 0 = inactive; ? = inconclusive; - = no result shown; [ ] = another dose, or the depositor's remark. This is a sample that favours compounds with a hit; in the whole collection about 12% have one here. Calls follow the shape of the dose curve; as a rule, active = well fitted curve in the direction sought with a large enough effect; inconclusive = small, poorly fitted or top-dose-only effect, or another doubt; inactive = no such curve, though single readings can be large; an effect the other way counts as inactive or inconclusive.

SMILES | HP1b binding inh | Sfp inh | JMJD2A Tudor | PLK1 PBD inh | G9a block | BAZ2B inh
COc1ccc2[nH]c3c(c2c1)CCN1C(=O)C(CC(=O)NCCC2=CCCCC2)C[C@H](C(=O)N2CCCCC2)[C@@]31CCc1ccccc1 (some centres undefined) | 0 | - | 0 | ? | - | -
N#CC(C#N)=C1C=CC=CN1/C(=C\c1ccco1)C(=O)c1ccc(Cl)cc1 | 0 | 14µM | ? | 12µM | ? | ?
O=C(O)c1cc(-c2ccc(/C=C3\NC(=O)N(c4ccccc4)C3=O)o2)ccc1Cl | 0 | 79µM | 56µM | ? | 45µM | 79µM
Cc1cnc(C(=O)OCC(=O)c2ccc(Br)s2)cn1 | 0 | - | 0 | 0 | 0 | 0
CC(OC(=O)c1ccc(Cl)nc1)C(=O)Nc1ccc2c(c1)OCO2 (centres undefined) | 0 | - | 0 | 0 | 0[12.7 µM] | 0
Cc1ccc(C(=O)NCCC(=O)Nc2ccccc2C)cc1 | 0 | 0 | 0 | 0 | - | 0
CC(C)S(=O)(=O)c1cnc(-c2ccccn2)nc1N | 0 | 0 | 50.1µM | 0 | 0 | 56.2µM
Cc1ccc(NC2=NCC(=O)N2C2CCCC2)c(C)c1 | 0 | 0 | 0 | 0 | 0 | ?
CCn1ccc2cc(S(=O)(=O)N3CCC(C(=O)NCc4ccc(OC)cc4)CC3)ccc21 | 0 | - | 0 | - | 0 | 0
CCC1CCCCN1S(=O)(=O)c1ccc(NC(=O)c2nc(S(C)(=O)=O)ncc2Cl)cc1 (centres undefined) | 0 | 25.1µM | 0 | 11.9µM | 39.8µM | 0
O=C(O)CSc1c2c(nc3cc(C(=O)Nc4cccc(C(F)(F)F)c4)ccc13)CCC2 | 0 | 0 | 79.4µM | ? | 39.8µM | 70.8µM
C/C(=N\N=C(c1ccccc1)c1ccccc1)c1cccs1 | 0 | 0 | 0 | 0 | 0 | ?
CC(=O)Nc1ccc(S(=O)(=O)Nc2cccc(-c3cn4c(n3)SCC4)c2)cc1 | 0 | 0 | 0 | 0 | ? | -
CC1CCCN(C(=O)CN2CCN(C(=O)c3ccco3)CC2)C1 (centres undefined) | 0 | 0 | 0 | 0 | 25µM | 0
O=S(=O)(c1ccc(F)cc1)N1CCN(CC(O)COCc2ccccc2)CC1 (centres undefined) | ? | - | 5.6µM | 0 | - | -
O=[N+]([O-])c1cccc(-c2ccc(SCc3cccnc3)nn2)c1 | 0 | 0 | 0 | 0 | 0 | ?
Cc1ccc(CC(=S)N2CCOCC2)cc1 | 0 | 35µM | 0 | 19µM | 8.9µM | 0
CCC(C)[C@H](NC(=O)N1CCn2c1nc1ccccc12)C(=O)NCc1ccccc1 (some centres undefined) | 0 | 0 | 0 | 0 | 0 | 0
COc1cccc(NC(=O)CSC2=Nc3ccccc3C3=NC(CCC(=O)NCCc4ccccc4)C(=O)N23)c1 (centres undefined) | 0 | - | 0 | - | 0 | 0
COc1ccc(N2CCN(CC(=O)c3ccc(Cl)cc3)CC2)cc1 | 0 | 0 | ? | 0 | 22µM | ?
COc1ccc(/C=C2\C(=O)ON=C2c2ccccc2)cc1 | 0 | 40µM | 35µM | 1.5µM | 40µM | ?
CC(=O)N1CCc2cc(S(=O)(=O)NC(Cc3ccccc3)C(=O)NCc3ccccc3)ccc21 (centres undefined) | 0 | - | 0 | - | 0 | -
Cn1c(N)c(C(=O)CCl)c(=O)n(Cc2ccccc2)c1=O | 0 | 0 | 0 | 17µM | 0 | 0
CC(C)[C@H](Nc1ccc(C(F)(F)F)cc1[N+](=O)[O-])C(=O)O | 0 | 0 | 0 | 0 | - | 0
CC(C)CN(CC(C)C)C(=O)CC(=O)NC(=O)c1ccc(Cl)cc1 | 0 | 0 | 0 | 0 | 0 | 89.1µM
SMILES | HP1b binding inh | Sfp inh | JMJD2A Tudor | PLK1 PBD inh | G9a block | BAZ2B inh
O=C1OC(/C=C/c2ccc(Cl)cc2)=NC/1=C/c1ccco1 | 0 | 0 | 0 | 0 | 0 | 0
CC1=NOC(=O)/C1=C\c1ccc(-c2ccc(Br)cc2)o1 | 0 | 44.7µM | ? | 0.597µM | 5.01µM | 11.2µM
Cc1ccccc1Cn1c2ccccc2c2cnn(CC(=O)NCCCc3ccccc3)c(=O)c21 | 0 | - | 0 | - | 0 | 0
COc1ccc(-c2csc(-c3ccc(O)cc3)n2)cc1 | 0 | 0 | 0[11.4 µM] | 21.2µM | 0 | 0
Cc1nn(CCc2n[nH]c(=S)n2C2CCCCC2)c(C)c1Br | 0 | 0 | 79.4µM | 0 | 2.51µM | 0
Cc1cc(Nc2ccccc2Cl)n2nc(-c3ccco3)nc2n1 | 0 | - | 0 | - | 0[12.7 µM] | 0
COc1ccc(S(=O)(=O)N2CCCCC2)cc1NC(=O)Cc1sc(C)nc1-c1ccc(F)cc1 | 0 | - | 0 | 0 | 0 | 0
CC1CCN(CC(=O)Nc2ccc(C(=O)N3CCCCC3)cc2)CC1 | ? | 0 | 1µM | 0 | 28µM | 50µM
O=C(O)c1ccc(C(=O)C(=O)c2ccccc2)cc1 | 0 | 0 | 0 | 0 | 79µM | 0
C/C(CC(=O)N1CCN(C=O)CC1)=N\NC(=O)c1ccc([N+](=O)[O-])cc1 | 0 | ? | 0 | 0 | 10µM | 0
C=CCn1c(SCc2cc(=O)n3cc(C)ccc3n2)nnc1-c1ccc(F)cc1 | 0 | 0 | 0 | 0 | 0 | 0
CSc1nsc(SC)c1NC(=O)Nc1ccccc1C | 0 | 0 | 0[11.4 µM] | 0 | 0 | 0
O=C(O)Cc1c(C(=O)O)[nH]c2ccc(C(=O)O)cc12 | 0 | 0 | 0 | 0 | 50µM | ?
O=C(NCC1COc2ccccc2O1)c1c[nH]c2ccc(S(=O)(=O)N3CCOCC3)cc2c1=O (centres undefined) | 0 | 0 | 0 | 0 | ? | 0
O=C1OC(/C(=C\Nc2ccc(F)cc2F)[N+](=O)[O-])c2ccccc21 (centres undefined) | 0 | ? | 0 | 0 | 45µM | 0
Cc1cc(C)c2ccc(=S)[nH]c2n1 | 0 | ? | 0 | 15µM | 8.9µM | 0
O=C1CCCCN1CC(=O)N1CCCC(Nc2ccc(F)c(F)c2)C1 (centres undefined) | 0 | 0 | ? | 21.2µM | 0 | 0
COc1cc(C(C)C)c2c(c1)S(=O)(=O)N(COc1cc(=O)n3cccc(OCCN4CCCCC4)c3n1)C2=O | - | 0 | - | - | - | -
O=S(=O)(NCc1nc2cccnc2n1Cc1ccc(F)cc1)c1ccc2c(c1)CCCC2 | 0 | - | 0 | - | 0 | 0
CSCCC(NC(=O)COc1ccccc1)C(=O)N1CCN(c2ccccc2O)CC1 (centres undefined) | 0 | - | 0 | 0 | 0 | 0
Cc1ccc(CNC(=O)c2cnccn2)cc1 | 0 | 0 | 0 | 0 | 0 | 0
